This passage reports growth results from the supplement of paper PMC9262897, “Low-cost anti-mycobacterial drug discovery using engineered E. coli” (Nature Communications, 2022).

SMILES strings stand for the structures. Where a name gives a salt, the structure may show the parent alone. ± gives the standard deviation of the averaged measurements.

This assay concerns E. coli TESEC Alr+ wild-type control. Nature of the assay: growth (OD600 after 10 h); higher = more growth (less inhibition). To be noted: compound 0.1 mM; raw OD600 reference: median of DMSO wells 0.49, cell-free background 0.052. The procedure: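 TESEC Mtb Alr E. coli (ΔaraC ΔtolC ΔentC Δalr ΔdadX, arabinose-inducible Mtb Alr) or the Alr+ wild-type control strain, grown in defined M9-fructose medium without D-alanine in 96-well plates with Prestwick library compounds at 0.1 mM and 1% DMSO. Low Alr induction is 0.1 µM arabinose and high induction is 10 mM arabinose.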
As to `CC(=O)[C@@]1(O)CC[C@H]2[C@@H]3C[C@H](C)C4=CC(=O)C=C[C@]4(C)[C@@]3(F)[C@@H](O)C[C@@]21C` [Fluorometholone], the growth turned out to be 0.447 ± 0.013. `NC(=O)c1ccc[n+]([C@@H]2O[C@H](COP(=O)([O-])OP(=O)(O)OC[C@H]3O[C@@H](n4cnc5c(N)ncnc54)[C@H](O)[C@@H]3O)[C@@H](O)[C@H]2O)c1` [Nadide] showed a growth of 0.564 ± 0.14. `CN(C)CCCSC(=N)N` [Dimaprit dihydrochloride] gave a growth of 0.617 ± 0.017.

Turning to `CCN(CC)CCCC(C)Nc1c2ccc(Cl)cc2nc2ccc(OC)cc12` (stereo not given) [Quinacrine dihydrochloride hydrate], the growth was determined as 0.125 ± 0.049. In the case of `COc1ccc2c(c1)C(=O)N(CCc1ccc(S(=O)(=O)NC(=O)NC3CCCCC3)cc1)C(=O)C2(C)C` [Gliquidone] it was 0.0675 ± 0.001; in that of `CN[C@@H]1[C@@H](O)[C@@H](O[C@@H]2[C@@H](O)[C@H](O[C@H]3OC(CN)=CC[C@H]3N)[C@@H](N)C[C@H]2N)OC[C@]1(C)O` [Sisomicin sulfate], 0.198 ± 0.21. In turn, `COc1ccc(C(Cl)=C(c2ccc(OC)cc2)c2ccc(OC)cc2)cc1` [Chlorotrianisene] returned a growth of 0.469 ± 0.025. As to `CCN1CCCC1CNC(=O)c1cc(S(N)(=O)=O)ccc1OC` (stereo not given) [Sulpiride], the growth stood at 0.525 ± 0.011. Compound `O=C(NCCN1CCOCC1)c1ccc(Cl)cc1` [Moclobemide] returned a growth of 0.615 ± 0.038. `CN1CCN(C(c2ccccc2)c2ccccc2)CC1` [Cyclizine hydrochloride] came in with a growth of 0.602 ± 0.088.

The compound `CC[C@H]1OC(=O)[C@H](C)[C@@H](O[C@H]2C[C@@](C)(OC)[C@@H](O)[C@H](C)O2)[C@H](C)[C@@H](O[C@@H]2O[C@H](C)C[C@H](N(C)C)[C@H]2O)[C@](C)(O)C[C@@H](C)/C(=N\OCOCCOC)[C@H](C)[C@@H](O)[C@]1(C)O` [Roxithromycin] returned a growth of 0.05257 ± 0.00029. Turning to `Clc1cnccn1` [2-Chloropyrazine], the growth amounted to 0.586 ± 0.067.

`CCOCCn1c(N2CCCN(C)CC2)nc2ccccc21` [Emedastine] gave a growth of 0.514 ± 0.081. In the case of `CN(C)CCC=C1c2ccccc2CCc2ccccc21` [Amitryptiline hydrochloride], the growth is 0.476 ± 0.0078. In the case of `OCCN1C[C@H](O)[C@@H](O)[C@H](O)[C@H]1CO` [Miglitol] it was 0.583 ± 0.098; in that of `Cc1ccc(NC(=O)c2ccc(CN3CCN(C)CC3)cc2)cc1Nc1nccc(-c2cccnc2)n1` [Imatinib], 0.455 ± 0.046; in that of `CC(NCCc1ccc(O)cc1)C(O)c1ccc(O)cc1` (stereo not given) [Ritodrine hydrochloride], 0.56 ± 0.074.

`CCN(CC)CCNc1ccc(CO)c2sc3ccccc3c(=O)c12` [Hycanthone] yielded a growth of 0.377 ± 0.0077. Turning to `C[C@]12CCC(=O)C=C1C=C[C@@H]1[C@@H]2CC[C@@]2(C)[C@H]1CC[C@@]21CCC(=O)O1` [Canrenone], the growth turned out to be 0.282 ± 0.014. Compound `Cc1cc(-c2ccccc2)nnc1NCCN1CCOCC1` [Minaprine dihydrochloride] came in with a growth of 0.498 ± 0.045.

In turn, `CO[C@@]1(NC(=O)CSCC#N)C(=O)N2C(C(=O)O)=C(CSc3nnnn3C)CS[C@@H]21` [Cefmetazole sodium salt] showed a growth of 0.0516 ± 0.012. Take `CN(C)CCc1c[nH]c2ccc(Cn3cncn3)cc12` [Rizatriptan benzoate]: the growth is 0.633 ± 0.061. In the case of `CO[C@H]1/C=C/O[C@@]2(C)Oc3c(C)c(O)c4c(O)c(c5c(nc6cc(C)ccn65)c4c3C2=O)NC(=O)/C(C)=C\C=C\[C@H](C)[C@H](O)[C@@H](C)[C@@H](O)[C@@H](C)[C@H](OC(C)=O)[C@@H]1C` [Rifaximin], the growth was 0.0531 ± 0.00076. `CC1(C)[C@@H](OC(=O)CCC(=O)O)CC[C@]2(C)[C@H]3C(=O)C=C4[C@@H]5C[C@@](C)(C(=O)O)CC[C@]5(C)CC[C@@]4(C)[C@]3(C)CC[C@@H]12` [Carbenoxolone disodium salt] showed a growth of 0.426 ± 0.03. For `O=C(O)COCCN1CCN(C(c2ccccc2)c2ccc(Cl)cc2)CC1` (stereo not given) [Cetirizine dihydrochloride], the growth is 0.655 ± 0.047. In the case of `COc1ccnc(C[S+]([O-])c2nc3cc(OC(F)F)ccc3[nH]2)c1OC` (stereo not given) [Pantoprazole sodium], the growth was 0.451 ± 0.013. On to `NC[C@@H]1O[C@H](O[C@H]2[C@@H](O)[C@H](O[C@@H]3[C@@H](O)[C@H](N)C[C@H](N)[C@H]3O[C@H]3O[C@H](CO)[C@@H](O)[C@H](O)[C@H]3N)O[C@@H]2CO)[C@H](N)[C@@H](O)[C@@H]1O` [Paromomycin sulfate], for which the growth was 0.535 ± 0.089. `CCCN(CCC)C(=O)C(CCC(=O)O)NC(=O)c1ccccc1` (stereo not given) [Proglumide] returned a growth of 0.477 ± 0.079. `CCOC(=O)c1ccc(OC(=O)CCCCCNC(=N)N)cc1` [Gabexate mesilate] gave a growth of 0.495 ± 0.029. In turn, `CCN[C@H]1C[C@H](C)S(=O)(=O)c2sc(S(N)(=O)=O)cc21` [Dorzolamide hydrochloride] yielded a growth of 0.47 ± 0.0087. With `NS(=O)(=O)c1cc2c(cc1Cl)NCNS2(=O)=O` [Hydrochlorothiazide], the growth is 0.448 ± 0.062. With `CNCCc1ccccn1` [Betahistine mesylate], the growth was found to be 0.557 ± 0.1. For `O=C(O)c1ccccc1C(=O)Nc1ccc(S(=O)(=O)Nc2nccs2)cc1` [Phthalylsulfathiazole], the growth came to 0.47 ± 0.037. Turning to `Nc1c2c(nc3ccccc13)CCCC2` [Tacrine hydrochloride], the growth was 0.513 ± 0.063.

With `CC(C)OC(=O)C(C)(C)Oc1ccc(C(=O)c2ccc(Cl)cc2)cc1` [Fenofibrate], the growth came out at 0.469 ± 0.026. To `CC(=O)[C@H]1CC[C@H]2[C@@H]3C=CC4=CC(=O)CC[C@@]4(C)[C@@H]3CC[C@]12C` [Dydrogesterone] belongs 0.318 ± 0.0089. `C=CC1=C(C(=O)O)N2C(=O)[C@@H](NC(=O)/C(=N\O)c3csc(N)n3)[C@H]2SC1` [Cefdinir] gave a growth of 0.0483 ± 0.0014.

In turn, `Nc1ccc(S(N)(=O)=O)cc1` [Sulfanilamide] came in with a growth of 0.507 ± 0.044.

Compound `Cc1cc2c(cc1S(N)(=O)=O)S(=O)(=O)CCC2` [Meticrane] yielded a growth of 0.423 ± 0.008. Compound `NS(=O)(=O)c1cc(Cl)c(Cl)c(S(N)(=O)=O)c1` [Dichlorphenamide] came in with a growth of 0.443 ± 0.011.
